Test results as given in the supplement of paper PMC6555819.

What follows are sequences tested on VDR:RXRa (NR concentration 270 nM, RXRa partner concentration 90 nM) (assay: PBM binding z-score (relative to random genomic background probes); higher = stronger binding; sequences stand for … in GC…GCGATTGACAGCGTAGAATGAAGG).
Experimental: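 Protein-binding microarray (Agilent 4x180K custom design, double-stranded 60-nt probes: 5' GC cap, 34-nt variable region, 24-nt constant primer region; full probe sequence given). Purified or IVT nuclear receptor:RXRα heterodimers (3:1 NR:RXRα, mostly 270:90 nM) or homodimers were incubated for 1 h in PBS with 2% milk and no ligand, then detected with Alexa488 antibodies. Fluorescence from o1-orientation probes (~5 replicates averaged) was converted to z-scores against 500 random hg19 background probes. Variable regions are seed direct-repeat (DR0–DR5) sites, all their single-nucleotide variants and half-site ablations.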
In the case of CGTACAAGGTCATAGGAGGTCAGTGAAGACAGAT, the PBM binding z-score is reported as 6.79. TATACAGGGTCAAAGGCCAGAGTACGAATGTCGA was tested, and the PBM binding z-score was 4.8. Sequence CCGACTGGGGCAAAGGTTACCATACTCAGTACGA has a PBM binding z-score of 1.68. In the case of CTCGAAAGATCGTGCTCAGGTGAGTATACCAAAC, the PBM binding z-score is reported as -0.291. CCGACTGGGGCATAAGGTAACCATAAGCCAGCCC showed a PBM binding z-score of -0.407. With GCTACAGGGTCAAGGCCAGAGTACGCGTATTGAT the PBM binding z-score was 4.28. With GGAACGAGGGCAAAGTCGATAGCATCTGTCGACG the PBM binding z-score was 0.524. CCTTACGGGTCACGGACAGGTTATAGCATTTGGA gave a PBM binding z-score of 4.74. Work on GTACCAAGGTGAATAGGTGGTTGATGAGTAGGCG yielded a PBM binding z-score of -0.165. TCTTGTAGATCAAGCAGGTTAAGAAGGCCTGAGT gave a PBM binding z-score of 0.55. TCTAGTTGGTCAAAGCTCACACACTCGAAATGCG was tested, and the PBM binding z-score was 0.632. For TCATATAGGTAATCCAGGTGAAAGTCGGCATCTA, the PBM binding z-score was 1.1. For CCAGACAGGGGAAAGGTAACTCAGTCTGGTACGC, the PBM binding z-score was -0.0821. GCATATAGTTAATACAAGGTGAAAGTCCGATTGT showed a PBM binding z-score of 0.11. In the case of CTTAGCAGGCCAATCTGGGTCACTCAAGGCTTGA, the PBM binding z-score is reported as 0.462. CGAACTAGCTCAGAACAGGACAGTGAAGGATGAT was tested, and the PBM binding z-score was -0.427. ATCTCTAGGTAAAGATAGTGCAGTGAATGCAAAT showed a PBM binding z-score of 0.0652. For ATACCAAGGTGATCGTGACGTCGTTGATACTAAC, the PBM binding z-score was 0.156. Work on CCGACTGGGGCAAAGGTAACCATACTCAGTACGA yielded a PBM binding z-score of 0.122. For CATGCAGGGTCAGCTAGGCCAGAGTAGGGACGGC, the PBM binding z-score was 3.97. With TAGCCTAAGTCATTCAGGGGCCAGTATAGAAAGC the PBM binding z-score was -0.0562. TAGCCTAGGTCATTGGGCCGGTATAGTACGCATC gave a PBM binding z-score of 2.11. CCGTCTGGGGCATAAGGTTACCATAAGCCAGCCC gave a PBM binding z-score of 0.256. With TCGAGTCGGTTAGGGGCATTCAGAATGGCGTCGA the PBM binding z-score was 0.541. For CATACAGGGTCAGCTAGGCCAGCGTAGGGACGGC, the PBM binding z-score was 3.62. Work on CGAACTAGGTCATTGATAGGACAGTGAATAGTAA yielded a PBM binding z-score of 2.27. Sequence GCTAGTTGGTCAGTAATAGGTCACACACCGGTCG has a PBM binding z-score of 1.73. In the case of ATCTATAGGTAAAGATAGTTCAGTGAATGCAAAT, the PBM binding z-score is reported as 1. With TCTTGTAGATCAAAGTTTAAGAAAGCCGAAGCCT the PBM binding z-score was 0.555. In the case of ACTAGCAGGCCAAGGGTCACGCAAGATTAGTCCG, the PBM binding z-score is reported as 3.76. TGGATGAGGTTATAAGATCAGGGAACGTTGCAAA gave a PBM binding z-score of 1.04. CCCTACGGGTCACTCCAGGTTATAGCATCGGAGT showed a PBM binding z-score of 4.12. With TCTTGTAGATCACTAGAGGTTAAGAAAGTGCGCT the PBM binding z-score was 2.06. CCGACTGGGGCAGAAAGGGTACCATACCATCCGG gave a PBM binding z-score of -0.384. For TCATATAGGTAAACCGGTGAAAGTCCGTAAGTTA, the PBM binding z-score was 0.87. Sequence TATACAGGGTCAAAGGCAAGAGTACGAATGTCGA has a PBM binding z-score of 4.61. In the case of ATATGTCGGTTAGCTGGGGTCATTCAGACTAGGC, the PBM binding z-score is reported as 5.12. With CAAACTAGGTCAAAGGTGAAAGTCGAGCCAACCA the PBM binding z-score was 4.04. For CCTTACGGCTCAAGGTTATAGCACGGGTGGTACG, the PBM binding z-score was 0.122. For CCTAGCAGGCCAATCTCGGTCACTCAAGGCTTGA, the PBM binding z-score was -0.37.
